Measurements taken from PubChem BioAssay (EPA / NIEHS).
Where “and” joins values, the source holds several entries; their conditions need not be identical. Equal values may be shown once. Some structures have more than one record in an assay (separate samples or runs), and their calls can disagree. Calls of active or inactive are those of the source. How the source made its calls: active means hit-call score of the fitted dose curve at least 0.9, where 1 is the maximum; inactive means score below 0.9.

Experiments:
[1] = ATG_GLI_CIS: Attagene CIS-FACTORIAL HepG2 Assay for human Zinc Finger Protein GLI1 (AID 2282945); details: HepG2, Attagene cis-factorial reporter mRNA, GLI element; actives raise or lower the signal
Summary of the method: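 HepG2 cells transiently transfected with cis-promoter multiplexed reporter units report endogenous transcription factor activity. After 24 h chemical exposure, reporter mRNA was quantified by RT-PCR, 6-FAM labelling, HpaI digestion and capillary electrophoresis, with bidirectional fitting against DMSO.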

[2] = target: Bile acid receptor (Homo sapiens) (UniProt Q96RI1); assay: ATG_IR1_CIS: Attagene CIS-FACTORIAL HepG2 Assay for human Nuclear Receptor Subfamily 1 Group H Member 4 (NR1H4), IR1 submotif (AID 2282946); details: IR1 reporter transcription, actives raise or lower the signal
Summary of the method: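 Transient MRTU transfection, HepG2; 24 h dosing; RNA → RT-PCR → 6-FAM primer extension → HpaI digest → capillary electrophoresis fluorescence. Gain/loss of signal fitted relative to DMSO.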

[3] = ATG_GRE_CIS: Attagene CIS-FACTORIAL HepG2 Assay for human Glucocorticoid Response Elements (GRE) (AID 2282947); details: HepG2 GRE cis-reporter, Attagene multiplex mRNA; actives raise or lower the signal
Summary of the method: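 Following 24 h chemical exposure of transiently transfected HepG2 cells, total RNA was reverse-transcribed and reporter cDNA amplified, fluorescently labelled and sized by capillary electrophoresis. Signal gain or loss was fitted relative to DMSO vehicle.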

[4] = ATG_ISRE_CIS: Attagene CIS-FACTORIAL HepG2 Assay for human Interferon Regulatory Factor 1 (IRF1) binding to an Interferon-Stimulated Response Element (ISRE) (AID 2282948); details: HepG2 ISRE cis-reporter (Attagene), mRNA transcription readout; actives raise or lower the signal
Summary of the method: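 Cell-based cis-reporter assay; HepG2; 24 h exposure; reporter mRNA by RT-PCR plus capillary electrophoresis fluorescence; activity in either direction scored relative to DMSO.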

[5] = ATG_M_32_CIS: Attagene CIS-FACTORIAL HepG2 Assay for M32 Transcription Factor (Internal Marker) (AID 2282949); details: HepG2 Attagene cis-factorial M32 reporter, mRNA; actives raise or lower the signal;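 further: background control marker of the multiplexed CIS panel rather than a real target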
Summary of the method: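 Fluorescent capillary electrophoresis peaks of HpaI-digested, FAM-labelled RT-PCR reporter products give the signal. Source: transiently transfected human liver HepG2 cells, 24 h after chemical dosing; bidirectional fitting against DMSO.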

[6] = ATG_M_06_CIS: Attagene CIS-FACTORIAL HepG2 Assay for M06 Transcription Factor (Internal Marker) (AID 2282950); details: HepG2 Attagene CIS-FACTORIAL M06 internal marker reporter; actives raise or lower the signal
Summary of the method: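 Steps: transfect HepG2 with multiplexed cis-element reporter constructs; dose chemical 24 h; extract RNA with DNase treatment; reverse-transcribe, PCR-amplify, 6-FAM label, HpaI digest; separate fragments by capillary electrophoresis. Activity fitted both directions versus DMSO.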

[7] = target: Hypoxia-inducible factor 1-alpha (Homo sapiens) (UniProt Q16665); assay: ATG_HIF1a_CIS: Attagene CIS-FACTORIAL HepG2 Assay for human Hypoxia Inducible Factor 1 (HIF1A) (AID 2282951); details: HepG2 Attagene cis-factorial HIF1a reporter transcription; actives raise or lower the signal
Summary of the method: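 HepG2, transient cis-reporter library, 24 h dosing. RNA → RT (oligo dT) → PCR → 6-FAM primer extension → HpaI → CE. Bidirectional curve fit vs DMSO.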

[8] = target: Hepatocyte nuclear factor 6 (Homo sapiens) (UniProt Q9UBC0); assay: ATG_HNF6_CIS: Attagene CIS-FACTORIAL HepG2 Assay for human Hepatocyte Nuclear Factor 6 (HNF6) (AID 2282952); details: HepG2 Attagene cis-factorial HNF6 reporter transcription; actives raise or lower the signal
Summary of the method: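 Cells are HepG2 carrying transiently transfected cis-promoter reporter units. Treatment lasts 24 h, after which reporter transcripts are reverse-transcribed, amplified, FAM-labelled and sized by capillary electrophoresis. DMSO serves as baseline.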

[9] = target: Heat shock factor protein 1 (Homo sapiens) (UniProt Q00613); assay: ATG_HSE_CIS: Attagene CIS-FACTORIAL HepG2 Assay for human Heat Shock Transcription Factor 1 (HSE) (AID 2282953); details: HepG2 HSE cis-reporter, Attagene RNA transcription; actives raise or lower the signal
Summary of the method: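 Cells were transfected with cis-element-driven reporter constructs, dosed for 24 h, then total RNA was reverse-transcribed and reporter cDNA amplified, FAM-labelled and digested with HpaI. Fragments were resolved by capillary electrophoresis; gain or loss was fitted against DMSO.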

[10] = ATG_MRE_CIS: Attagene CIS-FACTORIAL HepG2 Assay for human Metal Responsive Element (MRE) (AID 2282954); details: HepG2 MRE cis-reporter transcription, Attagene multiplex; actives raise or lower the signal
Summary of the method: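 Step one: transfect HepG2 with cis-regulated reporter units. Step two: dose 24 h. Step three: isolate RNA, RT-PCR, 6-FAM label, HpaI digest, capillary electrophoresis. Fit bidirectionally to DMSO.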

[11] = ATG_PBREM_CIS: Attagene CIS-FACTORIAL HepG2 Assay for human Phenobarbital-responsive Enhancer Module (PBREM) (AID 2282955); details: HepG2 PBREM cis-reporter, Attagene multiplexed transcription; actives raise or lower the signal
Summary of the method: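 HepG2, transient MRTU transfection, 24 h dosing; RNA → oligo(dT) RT → PCR → 6-FAM extension → HpaI → CE. Bidirectional fit vs DMSO.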

[12] = target: Paired box protein Pax-6 (Homo sapiens) (UniProt P26367); assay: ATG_Pax6_CIS: Attagene CIS-FACTORIAL HepG2 Assay for human Paired Box 6 (PAX6) (AID 2282956); details: HepG2 CIS-FACTORIAL PAX6 reporter transcription, RNA readout; actives raise or lower the signal
Summary of the method: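 Multiplexed cis-reporter HepG2 system; 24 h treatment; reporter mRNA read by RT-PCR/CE fluorescence; bidirectional fit vs DMSO.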

[13] = ATG_PXRE_CIS: Attagene CIS-FACTORIAL HepG2 Assay for human Pregnane X Receptor Element (PXRE) (AID 2282957); details: HepG2 Attagene CIS-FACTORIAL PXRE reporter, mRNA; actives raise or lower the signal
Summary of the method: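 Multiplexed cis-reporter assay in transiently transfected human HepG2 cells; 24 h chemical exposure. Reporter transcripts quantified by RT-PCR with fluorescent labeling and capillary electrophoresis.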

[14] = ATG_PPRE_CIS: Attagene CIS-FACTORIAL HepG2 Assay for human Peroxisome Proliferator-activated Response Element (PPRE) (AID 2282958); details: HepG2 PPRE cis-element reporter, Attagene transcription factor profiling; actives raise or lower the signal
Summary of the method: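 Transcript-level reporter induction in transfected HepG2 cells after 24 h chemical exposure, quantified by fluorescence from RT-PCR products separated by capillary electrophoresis.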

[15] = ATG_RORE_CIS: Attagene CIS-FACTORIAL HepG2 Assay for human RAR-related Orphan Receptor Element (RORE) (AID 2282959); details: HepG2 Attagene cis-factorial RORE reporter, mRNA; actives raise or lower the signal
Summary of the method: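 Multiplexed reporter assay measuring mRNA induction from a cis promoter element in transiently transfected HepG2 cells after 24 h treatment. Detection via RT-PCR and capillary electrophoresis fluorescence; DMSO serves as baseline.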

[16] = ATG_Sox_CIS: Attagene CIS-FACTORIAL HepG2 Assay for human SRY-box transcription factor (SOX) (AID 2282960); details: HepG2 Attagene cis-factorial SOX reporter, mRNA; actives raise or lower the signal
Summary of the method: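 Cells were transfected with reporter constructs under cis-regulatory promoters, then exposed to chemicals for 24 h. Reporter transcripts were quantified by fluorescence after RT-PCR and capillary electrophoresis; activity was fitted in both directions against DMSO.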

[17] = target: Transcription factor Sp1 (Homo sapiens) (UniProt P08047); assay: ATG_Sp1_CIS: Attagene CIS-FACTORIAL HepG2 Assay for human Specificity Protein 1 (Sp1) (AID 2282961); details: HepG2 Sp1 cis-reporter transcription, actives raise or lower the signal
Summary of the method: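 Measures mRNA induction of an Sp1-linked reporter in HepG2 cells 24 h post-dosing. Multiplexed reporters read by RT-PCR and capillary electrophoresis; DMSO serves as negative control and baseline.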

[18] = ATG_SREBP_CIS: Attagene CIS-FACTORIAL HepG2 Assay for human Sterol Regulatory Element Binding (SREBP) (AID 2282962); details: HepG2 Attagene cis-factorial SREBP reporter, mRNA; actives raise or lower the signal
Summary of the method: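 mRNA induction of transfected cis-promoter reporters in HepG2 cells, 24 h post-dose. Detection: RT-PCR with 6-FAM-labelled products, HpaI digest, capillary electrophoresis. DMSO served as negative control and baseline.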

[19] = target: Signal transducer and activator of transcription 3 (Homo sapiens) (UniProt P40763); assay: ATG_STAT3_CIS: Attagene CIS-FACTORIAL HepG2 Assay for human Signal Transducer and Activator of Transcription 3 (STAT3) (AID 2282963); details: HepG2, Attagene cis-factorial STAT3 reporter transcription; actives raise or lower the signal
Summary of the method: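 Transcript-level reporter assay. HepG2 transient MRTU transfection, 24 h exposure, fluorescence detection after RT-PCR and CE; DMSO baseline.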

[20] = ATG_TA_CIS: Attagene CIS-FACTORIAL HepG2 Assay for human TA Basal Promoter (AID 2282964); details: HepG2 Attagene CIS-factorial TA basal promoter reporter; actives raise or lower the signal
Summary of the method: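 Steps: transfect HepG2 with MRTUs; dose 24 h; isolate RNA, DNase-treat, reverse-transcribe; PCR and FAM-label reporter cDNA; digest with HpaI 2h at 37 C; run capillary electrophoresis. Activity fitted both directions against DMSO.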

Measured: AC50

Chain of Paired box protein Pax-6 (Homo sapiens) (P26367 whole entry, looked up): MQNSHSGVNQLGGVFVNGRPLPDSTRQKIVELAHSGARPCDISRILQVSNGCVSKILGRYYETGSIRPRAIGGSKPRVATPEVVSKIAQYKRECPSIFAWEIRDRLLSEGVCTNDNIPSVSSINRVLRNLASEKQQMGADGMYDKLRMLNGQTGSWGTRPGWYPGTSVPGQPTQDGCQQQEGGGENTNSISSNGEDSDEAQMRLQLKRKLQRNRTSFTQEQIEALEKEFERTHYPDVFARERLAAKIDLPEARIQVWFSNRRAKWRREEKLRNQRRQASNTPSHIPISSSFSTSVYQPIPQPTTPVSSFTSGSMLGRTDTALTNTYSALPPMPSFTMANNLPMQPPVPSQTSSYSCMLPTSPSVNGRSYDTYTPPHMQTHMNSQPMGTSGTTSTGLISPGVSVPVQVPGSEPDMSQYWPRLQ
Chain of Bile acid receptor (Homo sapiens) (Q96RI1 whole entry, looked up): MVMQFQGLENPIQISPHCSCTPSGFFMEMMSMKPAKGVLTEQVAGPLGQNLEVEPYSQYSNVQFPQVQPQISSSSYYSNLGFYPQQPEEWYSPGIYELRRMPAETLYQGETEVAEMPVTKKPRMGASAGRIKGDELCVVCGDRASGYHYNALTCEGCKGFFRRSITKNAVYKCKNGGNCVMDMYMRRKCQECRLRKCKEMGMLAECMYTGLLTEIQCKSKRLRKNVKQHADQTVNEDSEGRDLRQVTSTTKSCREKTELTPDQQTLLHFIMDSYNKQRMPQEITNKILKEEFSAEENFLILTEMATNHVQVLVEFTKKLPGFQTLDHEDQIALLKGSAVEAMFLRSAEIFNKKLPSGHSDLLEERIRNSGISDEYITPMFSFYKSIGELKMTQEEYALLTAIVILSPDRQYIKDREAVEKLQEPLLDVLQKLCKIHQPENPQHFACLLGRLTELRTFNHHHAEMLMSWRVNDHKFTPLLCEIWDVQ
Chain of Transcription factor Sp1 (Homo sapiens) (P08047 whole entry, looked up): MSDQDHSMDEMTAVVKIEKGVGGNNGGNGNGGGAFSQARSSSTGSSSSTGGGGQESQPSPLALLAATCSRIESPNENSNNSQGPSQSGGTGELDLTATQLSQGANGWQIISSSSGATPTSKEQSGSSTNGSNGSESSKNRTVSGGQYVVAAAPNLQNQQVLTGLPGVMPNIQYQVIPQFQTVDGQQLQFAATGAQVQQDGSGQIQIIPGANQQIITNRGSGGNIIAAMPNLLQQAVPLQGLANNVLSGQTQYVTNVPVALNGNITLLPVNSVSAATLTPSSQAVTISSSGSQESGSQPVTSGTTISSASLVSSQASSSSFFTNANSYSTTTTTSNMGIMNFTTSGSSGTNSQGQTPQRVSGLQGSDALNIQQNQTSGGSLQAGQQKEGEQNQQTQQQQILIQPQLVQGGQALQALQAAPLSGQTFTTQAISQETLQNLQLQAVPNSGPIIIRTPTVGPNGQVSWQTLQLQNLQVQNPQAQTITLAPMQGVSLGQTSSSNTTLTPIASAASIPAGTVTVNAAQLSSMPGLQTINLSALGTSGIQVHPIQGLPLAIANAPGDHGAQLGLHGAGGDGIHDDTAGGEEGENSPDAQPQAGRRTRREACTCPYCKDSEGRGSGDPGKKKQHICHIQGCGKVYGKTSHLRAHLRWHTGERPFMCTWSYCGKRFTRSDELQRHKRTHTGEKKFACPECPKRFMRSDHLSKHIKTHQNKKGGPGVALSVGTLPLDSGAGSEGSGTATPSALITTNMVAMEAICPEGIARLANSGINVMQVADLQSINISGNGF
Chain of Heat shock factor protein 1 (Homo sapiens) (Q00613 whole entry, looked up, the tested form may be a part): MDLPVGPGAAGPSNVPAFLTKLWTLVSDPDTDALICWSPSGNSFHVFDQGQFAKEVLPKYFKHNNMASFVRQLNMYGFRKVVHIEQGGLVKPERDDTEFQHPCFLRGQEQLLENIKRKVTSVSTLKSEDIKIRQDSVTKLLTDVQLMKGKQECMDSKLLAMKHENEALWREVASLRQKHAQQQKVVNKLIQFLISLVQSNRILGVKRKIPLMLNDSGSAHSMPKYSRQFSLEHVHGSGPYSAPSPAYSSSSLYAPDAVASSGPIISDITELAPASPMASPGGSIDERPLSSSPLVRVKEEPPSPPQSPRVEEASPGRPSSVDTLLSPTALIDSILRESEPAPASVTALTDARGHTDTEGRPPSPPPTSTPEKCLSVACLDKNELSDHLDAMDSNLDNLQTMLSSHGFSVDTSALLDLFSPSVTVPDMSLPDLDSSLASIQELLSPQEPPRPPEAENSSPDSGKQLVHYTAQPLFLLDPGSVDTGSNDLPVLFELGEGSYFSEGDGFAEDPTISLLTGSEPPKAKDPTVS
Chain of Hypoxia-inducible factor 1-alpha (Homo sapiens) (Q16665 whole entry, looked up): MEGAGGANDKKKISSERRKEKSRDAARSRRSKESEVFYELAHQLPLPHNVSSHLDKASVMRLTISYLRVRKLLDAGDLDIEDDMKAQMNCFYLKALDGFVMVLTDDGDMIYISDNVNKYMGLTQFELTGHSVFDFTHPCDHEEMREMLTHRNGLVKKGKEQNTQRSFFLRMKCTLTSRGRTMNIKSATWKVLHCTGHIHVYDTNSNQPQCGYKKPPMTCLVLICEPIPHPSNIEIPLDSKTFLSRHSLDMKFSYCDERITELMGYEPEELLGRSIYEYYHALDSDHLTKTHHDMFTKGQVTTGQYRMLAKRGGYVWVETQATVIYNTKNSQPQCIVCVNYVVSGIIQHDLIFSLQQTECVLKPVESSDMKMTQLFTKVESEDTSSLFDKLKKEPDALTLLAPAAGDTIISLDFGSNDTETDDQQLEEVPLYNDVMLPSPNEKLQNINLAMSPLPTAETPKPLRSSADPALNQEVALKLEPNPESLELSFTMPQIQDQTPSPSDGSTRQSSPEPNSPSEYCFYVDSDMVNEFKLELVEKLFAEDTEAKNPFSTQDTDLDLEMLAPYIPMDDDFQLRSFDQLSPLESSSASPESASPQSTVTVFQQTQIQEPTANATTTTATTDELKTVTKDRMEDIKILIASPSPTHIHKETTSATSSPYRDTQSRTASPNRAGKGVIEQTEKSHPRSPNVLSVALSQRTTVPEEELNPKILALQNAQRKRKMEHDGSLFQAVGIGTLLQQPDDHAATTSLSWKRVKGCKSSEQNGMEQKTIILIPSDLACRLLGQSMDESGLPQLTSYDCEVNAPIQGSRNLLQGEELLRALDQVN
Chain of Signal transducer and activator of transcription 3 (Homo sapiens) (P40763 whole entry, looked up): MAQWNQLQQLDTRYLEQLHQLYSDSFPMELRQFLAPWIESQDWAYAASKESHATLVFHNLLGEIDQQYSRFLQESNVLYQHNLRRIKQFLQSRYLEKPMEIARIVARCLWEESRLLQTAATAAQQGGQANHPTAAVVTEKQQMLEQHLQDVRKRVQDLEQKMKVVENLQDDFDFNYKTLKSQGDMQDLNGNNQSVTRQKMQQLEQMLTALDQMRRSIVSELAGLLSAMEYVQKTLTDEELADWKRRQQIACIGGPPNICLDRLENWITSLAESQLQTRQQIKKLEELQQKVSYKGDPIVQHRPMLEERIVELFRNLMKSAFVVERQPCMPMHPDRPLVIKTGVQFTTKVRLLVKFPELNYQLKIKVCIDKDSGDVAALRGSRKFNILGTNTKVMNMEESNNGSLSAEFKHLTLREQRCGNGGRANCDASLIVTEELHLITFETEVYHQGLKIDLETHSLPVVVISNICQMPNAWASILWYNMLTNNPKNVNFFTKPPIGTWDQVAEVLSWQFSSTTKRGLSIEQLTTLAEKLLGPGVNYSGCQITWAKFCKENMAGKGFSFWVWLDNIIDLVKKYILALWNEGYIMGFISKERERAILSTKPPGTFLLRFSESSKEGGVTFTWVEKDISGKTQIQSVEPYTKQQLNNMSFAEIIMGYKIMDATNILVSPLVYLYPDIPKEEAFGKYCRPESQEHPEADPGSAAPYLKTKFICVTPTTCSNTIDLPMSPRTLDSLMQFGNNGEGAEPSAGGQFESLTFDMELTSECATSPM
Chain of Hepatocyte nuclear factor 6 (Homo sapiens) (Q9UBC0 whole entry, looked up): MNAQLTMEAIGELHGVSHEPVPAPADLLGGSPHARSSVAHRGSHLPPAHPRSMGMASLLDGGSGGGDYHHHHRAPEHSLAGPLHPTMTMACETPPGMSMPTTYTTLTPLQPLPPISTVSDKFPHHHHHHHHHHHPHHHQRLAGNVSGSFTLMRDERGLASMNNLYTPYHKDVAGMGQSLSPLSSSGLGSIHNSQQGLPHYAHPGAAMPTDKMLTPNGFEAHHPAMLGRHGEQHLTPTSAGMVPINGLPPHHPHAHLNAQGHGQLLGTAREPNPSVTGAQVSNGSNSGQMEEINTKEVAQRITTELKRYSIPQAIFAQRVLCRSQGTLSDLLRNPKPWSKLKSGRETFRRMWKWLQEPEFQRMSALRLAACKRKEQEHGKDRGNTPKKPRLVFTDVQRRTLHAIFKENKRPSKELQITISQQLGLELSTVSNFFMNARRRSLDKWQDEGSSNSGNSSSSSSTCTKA

Nc1ccc(Sc2ccc(N)cc2)cc1
active: [7] 45.3 µM | [10] 77.3 µM | [11] 100 µM | [13] 41.2 µM | [14] 51.2 µM | [15] 36.6 µM
inactive: all other assays above

O=P(OCC(Br)CBr)(OCC(Br)CBr)OCC(Br)CBr (centres undefined)
active: [4] 10.3 µM | [7] 16.3 µM | [10] 24.9 µM | [12] 19.6 µM | [13] 0.0674 µM | [18] 22.9 µM | [20] 11.8 µM
not listed: [15]
inactive: all other assays above

Cc1c([N+](=O)[O-])cc2c(c1[N+](=O)[O-])C(C)(C)CC2(C)C
active: [13] 0.964 µM | [18] 7.71 µM
inactive: all other assays above

O=S(=O)(c1ccc(O)cc1)c1ccc(O)cc1
active: [13] 35.9 µM
not listed: [15]
inactive: all other assays above

c1nc[nH]n1
active: [13] 59.3 µM
inactive: all other assays above

CCOP(=S)(S)OCC
active: [9] 157 µM | [13] 57.5 µM
inactive: all other assays above

COC(=O)C(F)(F)C(F)(F)OC(F)(C(F)(F)F)C(F)(F)OC(F)=C(F)F (centres undefined)
inactive: [1] | [2] | [3] | [4] | [5] | [6] | [7] | [8] | [9] | [10] | [11] | [12] | [15] | [16] | [17] | [18] | [19] | [20]
active: [13] 4.84 µM and 15.2 µM and 5.55 µM | [14] 160 nM and 436 nM and 230 nM | [15] 0.451 µM
